Results: PubChem BioAssay (EPA / NIEHS)
Inconclusive results are not listed. Activity calls are given as the source filed them. Rule for the calls: active = hit-call score of the fitted dose curve at least 0.9, where 1 is the maximum; inconclusive = response in the unintended direction; inactive = score below 0.9.

Target: human Vitamin D Receptor (VDR), VDR (gene 7421) (UniProt P11473)
Assay: ATG_VDR_TRANS: Attagene TRANS-FACTORIAL HepG2 Assay for human Vitamin D Receptor (VDR) (AID 2283022)
Method in brief: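 RT-PCR/capillary electrophoresis read-out of reporter mRNA induction in transiently transfected HepG2; 24 h dosing; chimeric NR-Gal4 (TRANS format); gain-of-signal fit against DMSO baseline.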

human Vitamin D Receptor (VDR), VDR (gene 7421), sequence (P11473 whole entry, looked up): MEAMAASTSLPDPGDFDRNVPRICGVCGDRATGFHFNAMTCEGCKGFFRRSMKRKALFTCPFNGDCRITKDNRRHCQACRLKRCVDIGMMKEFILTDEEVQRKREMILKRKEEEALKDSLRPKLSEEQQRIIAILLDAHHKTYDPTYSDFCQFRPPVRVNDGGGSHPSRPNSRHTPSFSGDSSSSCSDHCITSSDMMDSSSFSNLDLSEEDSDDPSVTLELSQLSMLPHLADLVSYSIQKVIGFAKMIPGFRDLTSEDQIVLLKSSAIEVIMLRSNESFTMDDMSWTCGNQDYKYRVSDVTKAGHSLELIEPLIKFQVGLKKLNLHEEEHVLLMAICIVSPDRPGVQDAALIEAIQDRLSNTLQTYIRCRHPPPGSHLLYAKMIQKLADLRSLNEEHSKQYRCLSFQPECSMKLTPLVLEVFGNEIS

outcome, inactive:
C=Cc1ccc(O)c(OC)c1
O=C(O)C(=O)O
FC(F)(F)C(F)(F)C(F)(F)C(F)(F)I
Nc1ccc(O)c(C(=O)O)c1
CCN(CC)CC
CC1CCC(C(=O)O)CC1 (stereo not given)
CNNCc1ccc(C(=O)NC(C)C)cc1
O=C(c1cc(O)c(O)c(O)c1)c1ccc(O)c(O)c1O
c1cc2cccc3c4cccc5cccc(c(c1)c23)c54
O=C(OC(=O)C(F)(F)C(F)(F)F)C(F)(F)C(F)(F)F
CCOC=C(C(=O)OCC)C(=O)OCC
O=S(=O)(c1ccc(OCc2ccccc2)cc1)c1ccccc1O
CCOC=O
O=C(C=C(O)C(F)(F)F)C(F)(F)F
CCc1cccc(CC)c1NC(=O)C(=O)O
FCOC(C(F)(F)F)C(F)(F)F
NS(=O)(=O)O
C=CC(=O)OCCN(CC)CC
CCOC(C)=O
Cc1cncc(C)c1
CCCCCCCCCCCCCCCC(=O)OC
Oc1c(Cl)cc(Cl)cc1Sc1cc(Cl)cc(Cl)c1O
CC1CNCC(C)O1 (stereo not given)
CC(C)(C)c1ccc(CCC=O)cc1
Oc1cccc2c(O)cccc12
CCN(CCC#N)c1ccccc1
COc1cc([N+](=O)[O-])ccc1N
NNC(=O)CCCCC(=O)NN
FC(F)(F)C1(F)C(F)(F)C(F)(F)C(F)(F)C(F)(C(F)(F)F)C1(F)F (stereo not given)
C=CC(=O)OCCC(F)(F)C(F)(F)C(F)(F)C(F)(F)C(F)(F)C(F)(F)F
